{
  "source": "the supplement of paper PMC8728848",
  "binders": {"B1": {"name": "HHL-1 (Homo sapiens), P07306 (protein)", "chain": "TKEYQDLQHLDNEESDHHQLRKGPPPPQPLLQRLCSGPRLLLLSLGLSLLLLVVVCVIGSQNSQLQEELRGLRETFSNFTASTEAQVKGLSTQGGNVGRKMKSLESQLEKQQKDLSEDHSSLLLHVKQFVSDLRSLSCQMAALQGNGSERTCCPVNWVEHERSCYWFSRSGKAWADADNYCRLEDAHLVVVTSWEEQKFVQHHIGPVNTWMGLHDQNGPWKWVDGTDYETGFKNWRPEQPDDWYGHGLGGGEDCAHFTDDGRWNDDVCQRPYRWVCETELDKASQEPPLL"}},
  "experiment_in_all_cases": "glycan array binding signal (z-score within array); higher = stronger binding",
  "conditions_in_all_cases": "glycan notation: IUPAC condensed, linker removed",
  "key": {"[1]": {"target": "Fuc(a1-2)Gal(b1-3)GlcNAc(b1-3)[Gal(b1-4)[Fuc(a1-3)]GlcNAc(b1-6)]Gal(b1-4)Glc", "in_short": "(§1)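 Columns mapping to the same glycan were averaged after glycan names were converted to IUPAC-condensed notation. The data come from 3228 arrays in the Consortium for Functional Glycomics database, limited to those with an available protein sequence. Binding is reported as a within-array Z-score averaged across arrays of one protein sequence and across linkers.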"}, "[2]": {"target": "Fuc(a1-2)Gal(b1-4)GlcNAc(b1-2)Man(a1-3)[Fuc(a1-2)Gal(b1-4)GlcNAc(b1-2)Man(a1-6)]Man(b1-4)GlcNAc(b1-4)GlcNAc", "in_short": "as §1"}, "[3]": {"target": "Fuc(a1-2)[GalNAc(a1-3)]Gal(b1-4)GlcNAc(b1-3)Gal(b1-4)GlcNAc(b1-3)Gal(b1-4)GlcNAc", "in_short": "as §1"}, "[4]": {"target": "Fuc(a1-2)[GalNAc(a1-4)]Gal(b1-4)GlcNAc", "in_short": "as §1"}, "Gal(a1-2)Gal": {"target": "Gal(a1-2)Gal", "in_short": "as §1"}, "[5]": {"target": "Gal(a1-3)[Gal(a1-4)]Gal(b1-4)GlcNAc", "in_short": "as §1"}, "Gal(a1-4)Gal(b1-4)GlcNAc": {"target": "Gal(a1-4)Gal(b1-4)GlcNAc", "in_short": "as §1"}, "[6]": {"target": "Gal(b1-4)GlcNAc(b1-6)Gal(b1-4)GlcNAc(b1-6)GalNAc", "in_short": "as §1"}, "[7]": {"target": "Gal(b1-4)GlcNAc(b1-6)GalNAc", "in_short": "as §1"}, "Gal3S6S(b1-4)GlcNAc6S": {"target": "Gal3S6S(b1-4)GlcNAc6S", "in_short": "as §1"}, "GalNAc(b1-3)Gal": {"target": "GalNAc(b1-3)Gal", "in_short": "as §1"}, "[8]": {"target": "GalNAc(b1-3)Gal(a1-4)Gal(b1-4)GlcNAc", "in_short": "as §1"}, "[9]": {"target": "GalNAc(b1-3)Gal(a1-4)Gal(b1-4)GlcNAc(b1-3)Gal(b1-4)Glc", "in_short": "as §1"}, "[10]": {"target": "GlcNAc(a1-4)Gal(b1-4)GlcNAc(b1-3)Gal(b1-4)Glc", "in_short": "as §1"}, "GlcNAc(b1-6)GalNAc": {"target": "GlcNAc(b1-6)GalNAc", "in_short": "as §1"}, "Kdn(a2-3)Gal(b1-3)GlcNAc": {"target": "Kdn(a2-3)Gal(b1-3)GlcNAc", "in_short": "as §1"}, "Kdn(a2-3)Gal(b1-4)GlcNAc": {"target": "Kdn(a2-3)Gal(b1-4)GlcNAc", "in_short": "as §1"}, "Man(a1-3)[Man(a1-6)]Man": {"target": "Man(a1-3)[Man(a1-6)]Man", "in_short": "as §1"}, "[11]": {"target": "Man(a1-3)[Man(a1-6)]Man(a1-6)[Man(a1-2)Man(a1-3)]Man(b1-4)GlcNAc(b1-4)GlcNAc", "in_short": "as §1"}, "[12]": {"target": "Neu5Ac(a2-3)Gal(b1-3)GalNAc", "in_short": "as §1"}, "[13]": {"target": "Neu5Ac(a2-3)Gal(b1-3)GalNAc(b1-3)Gal(b1-4)GlcNAc", "in_short": "as §1"}, "[14]": {"target": "Neu5Ac(a2-3)Gal(b1-3)[Neu5Ac(a2-3)Gal(b1-4)]GlcNAc", "in_short": "as §1"}, "Neu5Ac(a2-3)GalNAc": {"target": "Neu5Ac(a2-3)GalNAc", "in_short": "as §1"}, "[15]": {"target": "Neu5Ac(a2-6)GlcNAc(b1-4)GlcNAc", "in_short": "as §1"}, "[16]": {"target": "Neu5Ac(b2-6)Gal(b1-4)GlcNAc", "in_short": "as §1"}, "Neu5Ac(b2-6)GalNAc": {"target": "Neu5Ac(b2-6)GalNAc", "in_short": "as §1"}, "[17]": {"target": "Neu5Gc(a2-3)Gal(b1-4)[Fuc(a1-3)]GlcNAc", "in_short": "as §1"}, "Neu5Gc(a2-6)GalNAc": {"target": "Neu5Gc(a2-6)GalNAc", "in_short": "as §1"}},
  "note": "This is one part of a sample in which the strongest signals are shown more often than they occur.",
  "data": [
    {"binder": "B1", "values": [
      {"measurement": "glycan array binding signal (z-score)", "setting": "[1]", "result": 0.628},
      {"measurement": "glycan array binding signal (z-score)", "setting": "[2]", "result": -0.533},
      {"measurement": "glycan array binding signal (z-score)", "setting": "[3]", "result": -0.3},
      {"measurement": "glycan array binding signal (z-score)", "setting": "[4]", "result": 7.69},
      {"measurement": "glycan array binding signal (z-score)", "setting": "Gal(a1-2)Gal", "result": 0.419},
      {"measurement": "glycan array binding signal (z-score)", "setting": "[5]", "result": 0.667},
      {"measurement": "glycan array binding signal (z-score)", "setting": "Gal(a1-4)Gal(b1-4)GlcNAc", "result": -0.54},
      {"measurement": "glycan array binding signal (z-score)", "setting": "[6]", "result": 0.262},
      {"measurement": "glycan array binding signal (z-score)", "setting": "[7]", "result": 4.51},
      {"measurement": "glycan array binding signal (z-score)", "setting": "Gal3S6S(b1-4)GlcNAc6S", "result": 0.503},
      {"measurement": "glycan array binding signal (z-score)", "setting": "GalNAc(b1-3)Gal", "result": 4.09},
      {"measurement": "glycan array binding signal (z-score)", "setting": "[8]", "result": 5.53},
      {"measurement": "glycan array binding signal (z-score)", "setting": "[9]", "result": 5.52},
      {"measurement": "glycan array binding signal (z-score)", "setting": "[10]", "result": -0.538},
      {"measurement": "glycan array binding signal (z-score)", "setting": "GlcNAc(b1-6)GalNAc", "result": 7.59},
      {"measurement": "glycan array binding signal (z-score)", "setting": "Kdn(a2-3)Gal(b1-3)GlcNAc", "result": -0.538},
      {"measurement": "glycan array binding signal (z-score)", "setting": "Kdn(a2-3)Gal(b1-4)GlcNAc", "result": 0.051},
      {"measurement": "glycan array binding signal (z-score)", "setting": "Man(a1-3)[Man(a1-6)]Man", "result": -0.472},
      {"measurement": "glycan array binding signal (z-score)", "setting": "[11]", "result": -0.485},
      {"measurement": "glycan array binding signal (z-score)", "setting": "[12]", "result": 0.366},
      {"measurement": "glycan array binding signal (z-score)", "setting": "[13]", "result": -0.541},
      {"measurement": "glycan array binding signal (z-score)", "setting": "[14]", "result": -0.548},
      {"measurement": "glycan array binding signal (z-score)", "setting": "Neu5Ac(a2-3)GalNAc", "result": -0.482},
      {"measurement": "glycan array binding signal (z-score)", "setting": "[15]", "result": 0.387},
      {"measurement": "glycan array binding signal (z-score)", "setting": "[16]", "result": -0.409},
      {"measurement": "glycan array binding signal (z-score)", "setting": "Neu5Ac(b2-6)GalNAc", "result": -0.515},
      {"measurement": "glycan array binding signal (z-score)", "setting": "[17]", "result": 0.159},
      {"measurement": "glycan array binding signal (z-score)", "setting": "Neu5Gc(a2-6)GalNAc", "result": -0.536}
    ]}
  ]
}
